Counter-ions that a name gives are not always drawn.

Common to all, as to conditions: 72 h
In assay [1] the test system is HCC1937. In words: relative cell viability, compound + RSL3, vs DMSO (fraction of DMSO control); higher = less growth inhibition.
Assay [2] deals with MDA-MB-231. The assay is described as above.
For assay [3], the system named is HCC1937. Kind of assay: relative cell viability, compound alone, vs DMSO (fraction of DMSO control); higher = less growth inhibition.
In assay [4] the test system is MDA-MB-231. Described as above.
In assay [5] the test system is HCC1937. Kind of assay: relative cell viability, compound + erastin, vs DMSO (fraction of DMSO control); higher = less growth inhibition.
In assay [6] the test system is MDA-MB-231. The assay is described as above.
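Wherever relative cell viability, compound + RSL3, vs DMSO is given: breast cancer cell viability read out with the CCK-8 kit after co-treatment of each compound with the ferroptosis inducer RSL3.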
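Wherever relative cell viability, compound + erastin, vs DMSO is given: viability read by CCK-8 kit in 96-well plates, part of a combination screen pairing lipid-metabolism-targeting compounds with erastin.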
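Wherever relative cell viability, compound alone, vs DMSO is given: viability read out with the CCK-8 kit in 96-well plates, screening a set of 303 compounds acting on lipid metabolism targets.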

On to `O=C(CBr)c1ccc(O)cc1` [PTP Inhibitor I] + COC(=O)c1ccc([C@H]2c3[nH]c4ccccc4c3C[C@H](C(=O)OC)N2C(=O)CCl)cc1 [RSL3], for which the relative cell viability in assay [1] worked out at 0.674; in assay [2] it was 0.577.

`C/C=C/c1cc(OC)c(OC)cc1OC` [alpha-Asarone] + COC(=O)c1ccc([C@H]2c3[nH]c4ccccc4c3C[C@H](C(=O)OC)N2C(=O)CCl)cc1 [RSL3]: the relative cell viability in assay [1] is 0.452; in assay [2], 0.541.

`O=C(Oc1ccc([N+](=O)[O-])cc1)N1CCC(C(O)(c2ccc3c(c2)OCO3)c2ccc3c(c2)OCO3)CC1`: the relative cell viability in assay [3] came out at 0.911; in assay [4] it was 0.901.

As to `C[C@@H]1C(=O)O[C@H]2[C@H](O)[C@@]34O[C@@H]5OC(=O)[C@H](O)[C@@]56[C@H](C(C)(C)C)[C@H](O)C(OC3=O)[C@]64[C@@]12O` (some centres undefined) [Ginkgolide C] + COC(=O)c1ccc([C@H]2c3[nH]c4ccccc4c3C[C@H](C(=O)OC)N2C(=O)CCl)cc1 [RSL3], the results for the relative cell viability in assay [1] and in assay [2] were 0.699 and 0.692, respectively.

For the compound `O=C(NCCN1CCC2(CC1)C(=O)NCN2c1ccccc1)c1ccc2ccccc2c1` + COC(=O)c1ccc([C@H]2c3[nH]c4ccccc4c3C[C@H](C(=O)OC)N2C(=O)CCl)cc1 [RSL3], the relative cell viability in assay [1] was 0.229; in assay [2], 0.51.

Consider `CCc1c(C(=O)C(N)=O)c2c(OCC(=O)O)cccc2n1Cc1ccccc1` [Varespladib] + COC(=O)c1ccc([C@H]2c3[nH]c4ccccc4c3C[C@H](C(=O)OC)N2C(=O)CCl)cc1 [RSL3], for which the relative cell viability was determined as 0.449 in assay [1] and 0.574 in assay [2].

For `Cc1cc(SCc2sc(-c3ccc(C(F)(F)F)c(F)c3)nc2C)ccc1OCC(=O)O` + COC(=O)c1ccc([C@H]2c3[nH]c4ccccc4c3C[C@H](C(=O)OC)N2C(=O)CCl)cc1 [RSL3], the relative cell viability in assay [1] is 0.59; in assay [2] it was 0.668.

As to `O=C(O)c1c[nH]c2cc(Cl)c(-c3ccc(C4(O)CCC4)cc3)cc12` + CCOc1ccccc1-n1c(C(C)N2CCN(C(=O)COc3ccc(Cl)cc3)CC2)nc2ccccc2c1=O [erastin], the relative cell viability in assay [5] stood at 0.599; in assay [6] it was 0.677.

With `COc1ccc(CN2CCNCC2)c(OC)c1OC` [Trimetazidine dihydrochloride], the relative cell viability in assay [3] was determined as 1.09; in assay [4] it was 0.823.

For `COc1ccc(CN2CCC(c3ccc4nc(C(=O)N5CCN(Cc6ccc(C(F)(F)F)cc6)CC5)[nH]c4c3)CC2)cn1` + CCOc1ccccc1-n1c(C(C)N2CCN(C(=O)COc3ccc(Cl)cc3)CC2)nc2ccccc2c1=O [erastin], the relative cell viability was found to be 0.569 in assay [5] and 0.585 in assay [6].

In the case of `CC(C)=CCC[C@](C)(O)[C@H]1CC[C@]2(C)[C@@H]1[C@H](O)C[C@@H]1[C@@]3(C)CC[C@H](O)C(C)(C)[C@@H]3[C@@H](O[C@@H]3O[C@H](CO)[C@@H](O)[C@H](O)[C@H]3O)C[C@]12C` [Ginsenoside Rh1] + COC(=O)c1ccc([C@H]2c3[nH]c4ccccc4c3C[C@H](C(=O)OC)N2C(=O)CCl)cc1 [RSL3], the values for the relative cell viability in assay [1] and in assay [2] were 0.654 and 0.679, respectively.

`O=C1C=CC[C@@H]2[C@H]3CCCN4CCC[C@@H](CN12)[C@@H]34` [Sophocarpine] + COC(=O)c1ccc([C@H]2c3[nH]c4ccccc4c3C[C@H](C(=O)OC)N2C(=O)CCl)cc1 [RSL3]: the relative cell viability in assay [1] came to 0.621; in assay [2] it was 0.502.

As to `CC(C)=CCC[C@](C)(O)[C@H]1CC[C@]2(C)[C@@H]1[C@H](O)C[C@@H]1[C@@]3(C)CC[C@H](O)C(C)(C)[C@@H]3[C@@H](O[C@@H]3O[C@H](CO)[C@@H](O)[C@H](O)[C@H]3O)C[C@]12C` [Ginsenoside Rh1], the relative cell viability in assay [3] worked out at 1.09; in assay [4], 1.03.

As to `COc1ccc(CN2CCNCC2)c(OC)c1OC` [Trimetazidine dihydrochloride] + COC(=O)c1ccc([C@H]2c3[nH]c4ccccc4c3C[C@H](C(=O)OC)N2C(=O)CCl)cc1 [RSL3], the relative cell viability in assay [1] amounted to 0.782; in assay [2], 0.607.

Take `O=C(CBr)c1ccc(O)cc1` [PTP Inhibitor I]: the relative cell viability in assay [3] was 1.17; in assay [4] it was 0.937.

As to `NNC(=O)c1nn(Cc2ccc(Cl)cc2Cl)c2ccccc12` [Adjudin] + COC(=O)c1ccc([C@H]2c3[nH]c4ccccc4c3C[C@H](C(=O)OC)N2C(=O)CCl)cc1 [RSL3], the results for the relative cell viability in assay [1] and in assay [2] were 0.557 and 0.45, respectively.

`CCc1c(C(=O)C(N)=O)c2c(OCC(=O)O)cccc2n1Cc1ccccc1` [Varespladib]: the figures for the relative cell viability in assay [3] and in assay [4] were 0.797 and 0.842, respectively.

In the case of `C[C@@]12C[C@@H](c3ccoc3)OC(=O)[C@@H]1CC[C@]1(C)[C@H]2[C@@H]2C=C[C@@]1(O)C(=O)O2` [Columbin] + COC(=O)c1ccc([C@H]2c3[nH]c4ccccc4c3C[C@H](C(=O)OC)N2C(=O)CCl)cc1 [RSL3], the relative cell viability in assay [1] turned out to be 0.564; in assay [2] it was 0.642.

As for `O=C(Oc1ccc([N+](=O)[O-])cc1)N1CCN(Cc2cccc(Oc3ccccc3)c2)CC1` + COC(=O)c1ccc([C@H]2c3[nH]c4ccccc4c3C[C@H](C(=O)OC)N2C(=O)CCl)cc1 [RSL3], the results for the relative cell viability in assay [1] and in assay [2] were 0.673 and 0.473, respectively.

With `O=C(Oc1ccc([N+](=O)[O-])cc1)N1CCC(C(O)(c2ccc3c(c2)OCO3)c2ccc3c(c2)OCO3)CC1` + COC(=O)c1ccc([C@H]2c3[nH]c4ccccc4c3C[C@H](C(=O)OC)N2C(=O)CCl)cc1 [RSL3], the relative cell viability in assay [1] turned out to be 0.483; in assay [2] it was 0.618.

Regarding `COc1ccc(Nc2ccn(-c3ccccc3)n2)cc1` + CCOc1ccccc1-n1c(C(C)N2CCN(C(=O)COc3ccc(Cl)cc3)CC2)nc2ccccc2c1=O [erastin], the relative cell viability in assay [5] stood at 0.686; in assay [6], 0.902.

For the compound `C[C@]12CC[C@@H](O)C[C@@H]1CC[C@@H]1[C@@H]2CC[C@]2(C)C(=O)CC[C@@H]12` [Androsterone], the figures for the relative cell viability in assay [3] and in assay [4] were 1.33 and 1.08, respectively.

For the compound `C[C@@H]1C(=O)O[C@H]2[C@H](O)[C@@]34O[C@@H]5OC(=O)[C@H](O)[C@@]56[C@H](C(C)(C)C)[C@H](O)C(OC3=O)[C@]64[C@@]12O` (some centres undefined) [Ginkgolide C], the relative cell viability came to 1.15 in assay [3] and 1.08 in assay [4].

Take `O=C(NCCN1CCC2(CC1)C(=O)NCN2c1ccccc1)c1ccc2ccccc2c1`: the relative cell viability amounted to 0.491 in assay [3] and 0.689 in assay [4].

Regarding `CN(CCOc1ccc(CC2SC(=O)NC2=O)cc1)c1ccccn1` (centres undefined) [Rosiglitazone] + CCOc1ccccc1-n1c(C(C)N2CCN(C(=O)COc3ccc(Cl)cc3)CC2)nc2ccccc2c1=O [erastin], the relative cell viability in assay [5] worked out at 0.999; in assay [6] it was 0.697.

With `O=C1C=CC[C@@H]2[C@H]3CCCN4CCC[C@@H](CN12)[C@@H]34` [Sophocarpine], the values for the relative cell viability in assay [3] and in assay [4] were 0.762 and 0.906, respectively.

For `C[C@]12CC[C@@H](O)C[C@@H]1CC[C@@H]1[C@@H]2CC[C@]2(C)C(=O)CC[C@@H]12` [Androsterone] + COC(=O)c1ccc([C@H]2c3[nH]c4ccccc4c3C[C@H](C(=O)OC)N2C(=O)CCl)cc1 [RSL3], the relative cell viability in assay [1] is 0.919; in assay [2], 0.658.

`CCC1=N[C@H]2C[C@@]3(C(=O)N(OC)c4ccccc43)[C@H]3CC1[C@@H]2CO3` [Humantenmine]: the relative cell viability was 0.922 in assay [3] and 0.978 in assay [4].

In the case of `C=C(C)[C@@H]1CCC2=CC(=O)C[C@@H](C)[C@]2(C)C1` [Nootkatone] + CCOc1ccccc1-n1c(C(C)N2CCN(C(=O)COc3ccc(Cl)cc3)CC2)nc2ccccc2c1=O [erastin], the relative cell viability came to 0.577 in assay [5] and 0.706 in assay [6].

On to `C/C=C/c1cc(OC)c(OC)cc1OC` [alpha-Asarone], for which the relative cell viability in assay [3] was 0.855; in assay [4] it was 0.976.

For the compound `Cc1cc(SCc2sc(-c3ccc(C(F)(F)F)c(F)c3)nc2C)ccc1OCC(=O)O`, the relative cell viability worked out at 1.21 in assay [3] and 0.892 in assay [4].

With `COCCNC(=O)Nc1ccc2nc(-c3cccs3)c(-c3cccs3)nc2c1` [Ac-CoA Synthase Inhibitor1] + CCOc1ccccc1-n1c(C(C)N2CCN(C(=O)COc3ccc(Cl)cc3)CC2)nc2ccccc2c1=O [erastin], the relative cell viability in assay [5] turned out to be 0.597; in assay [6] it was 0.669.

For `CCC1=N[C@H]2C[C@@]3(C(=O)N(OC)c4ccccc43)[C@H]3CC1[C@@H]2CO3` [Humantenmine] + COC(=O)c1ccc([C@H]2c3[nH]c4ccccc4c3C[C@H](C(=O)OC)N2C(=O)CCl)cc1 [RSL3], the relative cell viability is 0.585 in assay [1] and 0.679 in assay [2].

Regarding `CCN(CC)CCCC(C)Nc1c2ccc(Cl)cc2nc2ccc(OC)cc12` (centres undefined) [Quinacrine dihydrochloride] + CCOc1ccccc1-n1c(C(C)N2CCN(C(=O)COc3ccc(Cl)cc3)CC2)nc2ccccc2c1=O [erastin], the relative cell viability in assay [5] came out at 0.164; in assay [6], 0.299.

In the case of `C[C@@]12C[C@@H](c3ccoc3)OC(=O)[C@@H]1CC[C@]1(C)[C@H]2[C@@H]2C=C[C@@]1(O)C(=O)O2` [Columbin], the values for the relative cell viability in assay [3] and in assay [4] were 0.968 and 1.06, respectively.

For `O=C(Oc1ccc([N+](=O)[O-])cc1)N1CCN(Cc2cccc(Oc3ccccc3)c2)CC1`, the figures for the relative cell viability in assay [3] and in assay [4] were 0.79 and 0.782, respectively.

On to `NNC(=O)c1nn(Cc2ccc(Cl)cc2Cl)c2ccccc12` [Adjudin], for which the relative cell viability in assay [3] is 0.767; in assay [4], 0.757.

On to `CC(C)(C)N1C(=O)C(Nc2ccc(N3CCCCC3)cc2)=C(c2ccccc2)S1(=O)=O` + CCOc1ccccc1-n1c(C(C)N2CCN(C(=O)COc3ccc(Cl)cc3)CC2)nc2ccccc2c1=O [erastin], for which the relative cell viability in assay [5] was 0.678; in assay [6], 0.797.

As for `Cc1c(C(=O)Nc2ccc(CO)cc2)nnn1Cc1ccc(Cl)c(Cl)c1` + CCOc1ccccc1-n1c(C(C)N2CCN(C(=O)COc3ccc(Cl)cc3)CC2)nc2ccccc2c1=O [erastin], the relative cell viability in assay [5] came out at 0.684; in assay [6] it was 0.733.

Turning to `O=C(CCCCCCCC(=O)NCCO)NCCO` [Adelmidrol] + CCOc1ccccc1-n1c(C(C)N2CCN(C(=O)COc3ccc(Cl)cc3)CC2)nc2ccccc2c1=O [erastin], the relative cell viability was 0.701 in assay [5] and 0.73 in assay [6].

Take `O=C(Nc1cccnc1)N1CCC(Cc2cccc(Oc3ccc(C(F)(F)F)cn3)c2)CC1` + CCOc1ccccc1-n1c(C(C)N2CCN(C(=O)COc3ccc(Cl)cc3)CC2)nc2ccccc2c1=O [erastin]: the relative cell viability in assay [5] was determined as 0.663; in assay [6], 0.374.

For the compound `CCOP(=O)(OCC)C(=Cc1cc(C(C)(C)C)c(O)c(C(C)(C)C)c1)P(=O)(OCC)OCC` + CCOc1ccccc1-n1c(C(C)N2CCN(C(=O)COc3ccc(Cl)cc3)CC2)nc2ccccc2c1=O [erastin], the relative cell viability in assay [5] was 0.534; in assay [6], 0.648.

(Values after the supplement of paper PMC9492666.)
